Test results as given in PubChem BioAssay (Tox21).
Several values for one entry are separate records, joined by “and”; a condition that tells them apart may be missing. Equal entries are not always repeated. Results filed as inconclusive are left out. Activity calls are given as the source filed them. Unless noted, calls follow the shape of the dose curve; as a rule, active = well fitted curve in the direction sought with a large enough effect in the repeat runs; inconclusive = weak or mixed curves; inactive = no such curve, though single readings can be large; an effect the other way counts as inactive or inconclusive.

Legend:
[1] = qHTS assay for small molecule agonists of the p53 signaling pathway (AID 651631; calls by dose curve; also: nearly all actives have a fitted effect of over 15% in size; also: potency is read from the fitted curve at half-maximal effect)
Summary of the method: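 Testing took place in human colorectal HCT-116 cells with stable p53RE-driven beta-lactamase. After 16 h of compound exposure at 37 °C, a FRET substrate was added and fluorescence recorded 2 h later.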

[2] = qHTS assay for small molecules that induce genotoxicity in human embryonic kidney cells expressing luciferase-tagged ATAD5 (AID 651632); also: nearly all actives have a fitted effect of over 15% in size; also: potency is read from the fitted curve at half-maximal effect
Summary of the method: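 Genotoxicity read-out via ATAD5-luciferase: HEK293T cells, 16 hr compound incubation at 37C, Amplite detection.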

[3] = qHTS assay for small molecule agonists of the p53 signaling pathway - cell viability (AID 651633; calls by dose curve; also: series mostly up to about 83 µM; nearly all actives have a fitted effect of over 30% in size)
Summary of the method: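 p53RE-bla cells were treated with compound for 16 hours at 37 C. Cytotoxicity was then measured as CellTiter-Glo luminescence after 30 min at room temperature.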

[4] = qHTS assay for small molecules that induce genotoxicity in human embryonic kidney cells expressing luciferase-tagged ATAD5 - cell viability (AID 651634; calls by dose curve; also: nearly all actives have a fitted effect of over 25% in size; also: potency is read from the fitted curve at half-maximal effect)
Summary of the method: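 Live-cell protease activity (CellTiter-Fluor, fluorescence) indicates viability. HEK293T cells with luciferase-tagged ATAD5; 15.5 hr compound treatment at 37C.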

[5] = qHTS assay for small molecule disruptors of the mitochondrial membrane potential - cell viability (AID 720634; calls by dose curve;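 also: human HepG2 liver cancer cells; series mostly up to about 83 µM; nearly all actives have a fitted effect of over 20% in size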)
Summary of the method: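 Human hepatoma HepG2 cells were treated for 1 hr with test chemicals, then given m-MPI dye and CellTiter-Glo. Cell viability reflects luminescence proportional to cellular ATP.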

[6] = qHTS assay to test for compound auto fluorescence at 590 nm (red) in HepG2 cells (AID 720674)
Summary of the method: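 Seeding: 2,000 HepG2 cells/well, MEM/10% FBS, overnight 37 C. Dosing: compound vs DMSO. Incubation: 1 hr, 37 C, 5% CO2. Read: fluorescence 540 ex/590 em, Rose Bengal sodium as red reference.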

[7] = qHTS assay to test for compound auto fluorescence at 535 nm (green) in HepG2 cells (AID 720675)
[8] = qHTS assay to test for compound auto fluorescence at 460 nm (blue) in HEK293 cells (AID 720678)
Summary of the method: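 After cell attachment (4-5 hr, 37C), compounds were pinned onto HEK293 monolayers in 10% dialyzed FBS medium. The blue channel (405/460 nm) was read following overnight culture. Equivalency was calculated against triamterene.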

[9] = qHTS assay to test for compound auto fluorescence at 590 nm (red) in HEK293 cells (AID 720679)
Summary of the method: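 Plates of HEK293 cells (10% dialyzed FBS) are treated with 23 nL compound or DMSO vehicle after a 4-5 hr attachment period, incubated overnight at 37C, and read for red fluorescence at 540/590nm.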

[10] = qHTS assay to test for compound auto fluorescence at 535 nm (green) in HEK293 cells (AID 720680)
[11] = qHTS assay to test for compound auto fluorescence at 535 nm (green) in HEK293 cell free culture (AID 720682)
Summary of the method: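 DMEM + 10% FBS, cell-free; cpd or DMSO pinned in; Ex485/Em535 read; output as fluorescein-equivalent signal.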

[12] = qHTS assay to test for compound auto fluorescence at 590 nm (red) in HEK293 cell free culture (AID 720683)
Summary of the method: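 Cell-free wells of DMEM with 10% FBS received compound, and intrinsic fluorescence was read at excitation/emission 540/590 nm. Values expressed as equivalence to Rose Bengal sodium.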

[13] = qHTS assay to test for compound auto fluorescence at 590 nm (red) in HepG2 cell free culture (AID 720684)
Summary of the method: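 Compound was pinned into wells holding MEM with 10% FBS and no cells, and red fluorescence was read at Ex/Em 540/590 nm. Signal is expressed as auto fluorescence equivalency relative to Rose Bengal sodium.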

[14] = qHTS assay to test for compound auto fluorescence at 460 nm (blue) in HepG2 cell free culture (AID 720685)
Summary of the method: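 Compound (23 nL) or DMSO pinned into cell-free MEM with 10% FBS; blue fluorescence read at 405/460 nm excitation/emission, expressed as auto-fluorescence equivalency to triamterene.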

[15] = qHTS assay to test for compound auto fluorescence at 460 nm (blue) in HepG2 cells (AID 720687)
Summary of the method: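 HepG2 cells in MEM with 10% FBS, attached overnight at 37 C, were exposed to compound or DMSO for 1 hr at 37 C, 5% CO2. Blue fluorescence was read at 405/460 nm, with triamterene as reference fluorophore.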

[16] = biological target: Glucocorticoid receptor (Homo sapiens) (UniProt P04150); experiment: qHTS assay to identify small molecule agonists of the glucocorticoid receptor (GR) signaling pathway (AID 720691; active = well fitted activation curve with a large enough effect in the signal ratio in the repeat runs, not every such curve was filed as active; the % refers to the signal ratio)
Summary of the method: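 Beta-lactamase reporter activity, read as fluorescence intensity, was measured in GR-bla HeLa cells exposed to compounds for 18 h at 37 C and then loaded with LiveBLAzer B/G FRET substrate for 2 h at room temperature.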

[17] = biological target: Glucocorticoid receptor (Homo sapiens) (UniProt P04150); experiment: qHTS assay to identify small molecule antagonists of the glucocorticoid receptor (GR) signaling pathway (AID 720692; active = well fitted inhibition curve with a large enough effect in the signal ratio in the repeat runs, not every such curve was filed as active; the % refers to the signal ratio)
Summary of the method: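 Fluorescence from cleaved LiveBLAzer B/G FRET substrate reports GRE-driven beta-lactamase in HeLa cells; compounds are tested against 5 nM dexamethasone (final) over 18 h at 37 C, substrate incubation 2 h at room temperature.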

[18] = qHTS assay to test for compound auto fluorescence at 460 nm (blue) in HEK293 cell free culture (AID 720681)
Summary of the method: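 Compounds were added to cell-free DMEM with 10% FBS and fluorescence read directly. The blue channel used 405 nm excitation and 460 nm emission, with triamterene as the reference fluorophore.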

[19] = qHTS assay to test for compound auto fluorescence at 535 nm (green) in HepG2 cell free culture (AID 720686)
% is scaled to controls: 0 for no effect and ±100 for the full control effect.

Glucocorticoid receptor (Homo sapiens), sequence (P04150 whole entry, looked up): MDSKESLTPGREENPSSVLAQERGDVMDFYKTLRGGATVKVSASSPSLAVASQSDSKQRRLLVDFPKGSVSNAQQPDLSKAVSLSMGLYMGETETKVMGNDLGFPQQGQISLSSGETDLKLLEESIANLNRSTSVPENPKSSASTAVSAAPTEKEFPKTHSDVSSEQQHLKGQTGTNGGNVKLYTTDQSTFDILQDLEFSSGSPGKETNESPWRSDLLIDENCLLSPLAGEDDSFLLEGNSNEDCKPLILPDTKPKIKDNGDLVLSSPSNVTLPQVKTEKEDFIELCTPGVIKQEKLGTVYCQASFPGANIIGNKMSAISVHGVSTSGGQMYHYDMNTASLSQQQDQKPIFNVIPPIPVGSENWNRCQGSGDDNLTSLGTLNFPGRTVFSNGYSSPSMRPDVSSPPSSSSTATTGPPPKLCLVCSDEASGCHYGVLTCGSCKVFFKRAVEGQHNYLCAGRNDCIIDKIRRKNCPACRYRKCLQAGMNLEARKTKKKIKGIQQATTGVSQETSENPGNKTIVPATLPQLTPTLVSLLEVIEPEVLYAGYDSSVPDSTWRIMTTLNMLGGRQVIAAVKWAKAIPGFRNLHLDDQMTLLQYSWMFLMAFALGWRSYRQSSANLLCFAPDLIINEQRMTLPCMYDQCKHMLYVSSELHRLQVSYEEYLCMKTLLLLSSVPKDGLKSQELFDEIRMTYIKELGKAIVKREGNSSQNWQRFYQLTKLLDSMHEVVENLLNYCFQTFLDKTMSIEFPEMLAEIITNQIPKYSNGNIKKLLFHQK

O=C(CCCN1CCC(O)(c2ccc(Br)cc2)CC1)c1ccc(F)cc1
inactive: Potency [1] | Potency [2] | Potency [3] | Potency [4] | Potency [5] | fluorescence, relative to Rose Bengal [6] 0.666% [at 18.6 µM] | fluorescence, % of fluorescein control [7] 0.0047% [at 18.6 µM] | fluorescence, % of triamterene [8] -0.176% [at 18.6 µM] | fluorescence, % of fluorescent control [9] -0.139% [at 18.6 µM] | fluorescence, % of fluorescein [10] -0.0174% [at 18.6 µM] | activity change [11] 0.0165% [at 18.6 µM] | fluorescence, % of fluorescent control [12] 0.118% [at 18.6 µM] | fluorescence, % of Rose Bengal [13] -0.294% [at 18.6 µM] | fluorescence, % of fluorescent control [14] 0.0015% [at 18.6 µM] | fluorescence, % of fluorescent control [15] 0.0362% [at 18.6 µM] | Potency [16] | Potency [17]

CC(C)OCC1CO1 (stereo not drawn)
inactive: Potency [1] | Potency [2] | Potency [3] | Potency [4] | Potency [5] | outcome [6] | outcome [7] | Potency [8] | outcome [9] | outcome [10] | Potency [18] | outcome [11] | outcome [12] | outcome [13] | Potency [14] | outcome [19] | Potency [15] | Potency [16] | Potency [17]

Nc1ccc(S(=O)(=O)O)c(N)c1
inactive: Potency [1] | Potency [2] | Potency [3] | Potency [4] | Potency [5] | outcome [6] | outcome [7] | Potency [8] | outcome [9] | Potency [18] | outcome [11] | outcome [12] | outcome [13] | Potency [14] | outcome [19] | Potency [16] | Potency [17]

C=C(C)C(=O)OCCOC(=O)CC(C)=O
inactive: Potency [1] | Potency [2] | Potency [3] | Potency [4] | Potency [5] | outcome [6] | outcome [7] | Potency [8] | outcome [9] | Potency [18] | outcome [11] | outcome [12] | Potency [14] | outcome [19] | Potency [15] | Potency [16] | Potency [17]

CC(C)(C)C(=O)C(Oc1ccc(Cl)cc1)n1ccnc1 (stereo not drawn)
inactive: Potency [1] | Potency [2] | Potency [3] | Potency [4] | Potency [5] | outcome [6] | outcome [7] | Potency [8] | outcome [9] | Potency [18] | outcome [11] | outcome [12] | outcome [13] | Potency [14] | Potency [15]

CC(C)CCCC(=O)O
inactive: Potency [1] | Potency [2] | Potency [3] | Potency [4] | Potency [5] | outcome [6] | outcome [7] | Potency [8] | outcome [10] | Potency [18] | outcome [11] | outcome [12] | outcome [13] | Potency [14] | outcome [19] | Potency [15] | Potency [16] | Potency [17]

CCOC(=O)c1ccccc1C
inactive: Potency [1] | Potency [2] | Potency [3] | Potency [4] | Potency [5] | outcome [6] | outcome [7] | Potency [8] | outcome [9] | outcome [10] | Potency [18] | outcome [11] | outcome [12] | Potency [14] | Potency [15] | Potency [16] | Potency [17]

CCOc1cc(N)c(Cl)cc1C(=O)NCC1CN(Cc2ccc(F)cc2)CCO1 (stereo not drawn)
inactive: Potency [1] | Potency [2] | Potency [3] | Potency [4] | Potency [5] | outcome [6] | outcome [7] | Potency [8] | outcome [9] | Potency [18] | outcome [11] | outcome [12] | outcome [13] | Potency [14] | Potency [15] | Potency [16] | Potency [17]

CC1(C)C(=O)N(Br)C(=O)N1Cl
inactive: Potency [1] | Potency [2] | Potency [3] | Potency [4] | Potency [5] | outcome [6] | outcome [7] | Potency [8] | outcome [10] | Potency [18] | outcome [11] | outcome [13] | Potency [14] | outcome [19]

O=C(CCCCCCC(=O)Nc1ccccc1)NO
inactive: Potency [3] | Potency [4] | Potency [5] | outcome [6] | outcome [7] | Potency [8] | outcome [9] | outcome [10] | outcome [11] | outcome [12] | outcome [13] | Potency [14] | outcome [19] | Potency [15]
active: Potency [1] 750 nM and 668 nM | Potency [2] 2.11 µM and 1.68 µM

CC1CC(=O)NN=C1c1ccc(NCC(C)(C)NCC(O)COc2cc(Cl)ccc2C#N)cc1 (stereo not drawn)
inactive: Potency [1] | Potency [2] | Potency [3] | Potency [4] | Potency [5] | outcome [6] | outcome [7] | Potency [8] | outcome [9] | Potency [18] | outcome [11] | outcome [12] | Potency [14] | outcome [19] | Potency [15] | Potency [16] | Potency [17]

CO[C@H]1C=CO[C@@]2(C)Oc3c(C)c(O)c4c(O)c(c5c(c4c3C2=O)=NC2(CCN(CC(C)C)CC2)N=5)NC(=O)/C(C)=C\C=C/[C@H](C)[C@H](O)[C@@H](C)[C@@H](O)[C@@H](C)[C@H](OC(C)=O)[C@@H]1C
inactive: Potency [1] | Potency [2] | Potency [3] | Potency [5] | outcome [6] | outcome [7] | Potency [8] | outcome [9] | outcome [10] | Potency [18] | outcome [11] | outcome [12] | outcome [13] | Potency [14] | outcome [19] | Potency [15] | Potency [16]
active: Potency [4] 53.3 µM

O=C1NCCN1
inactive: Potency [1] | Potency [2] | Potency [3] | Potency [4] | Potency [5] | outcome [6] | outcome [7] | Potency [8] | outcome [10] | Potency [18] | outcome [11] | outcome [12] | outcome [13] | Potency [14] | outcome [19] | Potency [15] | Potency [16] | Potency [17]

Cc1cnc(C)c(C)n1
inactive: Potency [1] | Potency [2] | Potency [3] | Potency [4] | Potency [5] | outcome [6] | outcome [7] | Potency [8] | outcome [10] | Potency [18] | outcome [11] | outcome [12] | outcome [13] | Potency [14] | outcome [19] | Potency [15] | Potency [16] | Potency [17]
